# About 6,500 targets were measured; listed, in parts, are those with a hit and a random draw of the rest. About 2% of all pairs of compound and target were hits.
# Compound: COC(=O)C#Cc1ccccc1 [methyl 3-phenylpropiolate]
# Experiment: log2 ratio of iodoacetamide-alkyne labeling of the cysteine site, DMSO over compound (competition); higher = stronger covalent engagement of the cysteine by the compound, active = 1 or more
# Settings: 500 µM; treatment time 1 h; system: HEK293T cell lysate
# Outline: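 For each cysteine, the log2 competition ratio is mean control-channel reporter intensity over mean compound-channel reporter intensity. HEK293T lysate (2 mg/mL) was exposed to vehicle or electrophile (500 µM, 1 h, ambient temperature), labelled with iodoacetamide alkyne (1 h), clicked to sCIP-TMT reagents, digested overnight with trypsin at 37 °C, streptavidin-enriched and analysed by Orbitrap Eclipse LC-MS/MS with FAIMS and FragPipe. Cysteines quantified in only one of three replicates, each with duplicate channels, were excluded.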
# Chain of UniProt P56192 (P56192 whole entry, looked up): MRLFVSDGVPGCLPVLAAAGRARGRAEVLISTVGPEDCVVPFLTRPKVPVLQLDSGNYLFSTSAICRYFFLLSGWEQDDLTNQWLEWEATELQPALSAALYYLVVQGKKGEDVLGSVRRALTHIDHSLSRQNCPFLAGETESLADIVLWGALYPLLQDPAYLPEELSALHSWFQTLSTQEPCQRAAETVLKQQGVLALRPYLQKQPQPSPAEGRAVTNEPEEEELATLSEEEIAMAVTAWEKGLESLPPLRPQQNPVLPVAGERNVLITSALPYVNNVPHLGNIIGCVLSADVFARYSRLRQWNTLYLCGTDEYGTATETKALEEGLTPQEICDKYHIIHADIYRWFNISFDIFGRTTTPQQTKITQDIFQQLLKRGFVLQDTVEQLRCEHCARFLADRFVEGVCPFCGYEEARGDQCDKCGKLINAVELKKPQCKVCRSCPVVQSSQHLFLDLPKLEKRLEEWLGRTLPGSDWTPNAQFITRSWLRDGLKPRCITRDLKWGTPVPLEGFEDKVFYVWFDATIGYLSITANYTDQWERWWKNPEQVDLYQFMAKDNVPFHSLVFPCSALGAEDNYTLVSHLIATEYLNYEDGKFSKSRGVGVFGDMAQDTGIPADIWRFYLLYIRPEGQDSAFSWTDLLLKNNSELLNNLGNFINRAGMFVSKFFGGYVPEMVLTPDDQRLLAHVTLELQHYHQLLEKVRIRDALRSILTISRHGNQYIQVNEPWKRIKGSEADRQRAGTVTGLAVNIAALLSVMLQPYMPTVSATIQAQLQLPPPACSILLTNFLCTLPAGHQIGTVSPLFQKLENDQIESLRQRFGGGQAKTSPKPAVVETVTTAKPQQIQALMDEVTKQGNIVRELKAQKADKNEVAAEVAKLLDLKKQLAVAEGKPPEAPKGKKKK
# Chain of UniProt Q15398 (Q15398 whole entry, looked up): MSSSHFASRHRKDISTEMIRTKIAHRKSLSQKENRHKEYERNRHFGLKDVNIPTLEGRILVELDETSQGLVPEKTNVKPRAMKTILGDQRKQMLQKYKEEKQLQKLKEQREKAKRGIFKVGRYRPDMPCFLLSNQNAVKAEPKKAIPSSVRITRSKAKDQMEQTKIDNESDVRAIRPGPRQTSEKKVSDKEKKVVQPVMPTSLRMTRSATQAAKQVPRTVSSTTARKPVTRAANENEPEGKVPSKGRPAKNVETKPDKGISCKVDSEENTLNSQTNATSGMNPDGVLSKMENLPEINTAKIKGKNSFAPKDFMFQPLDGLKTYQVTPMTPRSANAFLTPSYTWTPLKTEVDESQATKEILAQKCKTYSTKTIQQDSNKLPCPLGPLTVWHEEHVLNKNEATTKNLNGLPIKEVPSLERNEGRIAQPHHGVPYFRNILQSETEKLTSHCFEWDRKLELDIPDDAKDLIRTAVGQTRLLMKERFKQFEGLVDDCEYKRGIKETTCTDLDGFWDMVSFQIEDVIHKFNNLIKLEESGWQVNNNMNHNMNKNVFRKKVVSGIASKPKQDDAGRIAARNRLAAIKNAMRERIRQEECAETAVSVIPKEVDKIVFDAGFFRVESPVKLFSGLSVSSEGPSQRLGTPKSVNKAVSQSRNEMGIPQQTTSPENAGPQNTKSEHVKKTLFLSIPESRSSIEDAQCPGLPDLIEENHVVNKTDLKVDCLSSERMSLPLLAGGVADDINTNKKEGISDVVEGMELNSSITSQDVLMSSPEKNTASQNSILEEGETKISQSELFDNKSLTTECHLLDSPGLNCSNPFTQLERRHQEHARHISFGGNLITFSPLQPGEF
# Chain of UniProt Q10713 (Q10713 whole entry): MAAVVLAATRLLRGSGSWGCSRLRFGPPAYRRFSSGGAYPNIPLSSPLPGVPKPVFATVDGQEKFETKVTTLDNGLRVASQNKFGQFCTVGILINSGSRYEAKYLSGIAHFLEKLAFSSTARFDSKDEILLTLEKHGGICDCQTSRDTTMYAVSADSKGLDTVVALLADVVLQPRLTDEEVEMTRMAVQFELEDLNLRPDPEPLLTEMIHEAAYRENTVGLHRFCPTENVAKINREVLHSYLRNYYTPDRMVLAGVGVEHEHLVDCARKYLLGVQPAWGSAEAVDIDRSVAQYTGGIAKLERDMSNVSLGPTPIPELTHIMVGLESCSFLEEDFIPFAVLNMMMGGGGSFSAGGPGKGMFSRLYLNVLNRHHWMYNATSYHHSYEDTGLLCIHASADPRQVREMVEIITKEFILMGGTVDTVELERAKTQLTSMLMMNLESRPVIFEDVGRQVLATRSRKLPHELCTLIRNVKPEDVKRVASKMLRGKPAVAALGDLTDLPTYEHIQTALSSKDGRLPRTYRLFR
# Chain of UniProt Q5JSL3 (Q5JSL3 whole entry, looked up): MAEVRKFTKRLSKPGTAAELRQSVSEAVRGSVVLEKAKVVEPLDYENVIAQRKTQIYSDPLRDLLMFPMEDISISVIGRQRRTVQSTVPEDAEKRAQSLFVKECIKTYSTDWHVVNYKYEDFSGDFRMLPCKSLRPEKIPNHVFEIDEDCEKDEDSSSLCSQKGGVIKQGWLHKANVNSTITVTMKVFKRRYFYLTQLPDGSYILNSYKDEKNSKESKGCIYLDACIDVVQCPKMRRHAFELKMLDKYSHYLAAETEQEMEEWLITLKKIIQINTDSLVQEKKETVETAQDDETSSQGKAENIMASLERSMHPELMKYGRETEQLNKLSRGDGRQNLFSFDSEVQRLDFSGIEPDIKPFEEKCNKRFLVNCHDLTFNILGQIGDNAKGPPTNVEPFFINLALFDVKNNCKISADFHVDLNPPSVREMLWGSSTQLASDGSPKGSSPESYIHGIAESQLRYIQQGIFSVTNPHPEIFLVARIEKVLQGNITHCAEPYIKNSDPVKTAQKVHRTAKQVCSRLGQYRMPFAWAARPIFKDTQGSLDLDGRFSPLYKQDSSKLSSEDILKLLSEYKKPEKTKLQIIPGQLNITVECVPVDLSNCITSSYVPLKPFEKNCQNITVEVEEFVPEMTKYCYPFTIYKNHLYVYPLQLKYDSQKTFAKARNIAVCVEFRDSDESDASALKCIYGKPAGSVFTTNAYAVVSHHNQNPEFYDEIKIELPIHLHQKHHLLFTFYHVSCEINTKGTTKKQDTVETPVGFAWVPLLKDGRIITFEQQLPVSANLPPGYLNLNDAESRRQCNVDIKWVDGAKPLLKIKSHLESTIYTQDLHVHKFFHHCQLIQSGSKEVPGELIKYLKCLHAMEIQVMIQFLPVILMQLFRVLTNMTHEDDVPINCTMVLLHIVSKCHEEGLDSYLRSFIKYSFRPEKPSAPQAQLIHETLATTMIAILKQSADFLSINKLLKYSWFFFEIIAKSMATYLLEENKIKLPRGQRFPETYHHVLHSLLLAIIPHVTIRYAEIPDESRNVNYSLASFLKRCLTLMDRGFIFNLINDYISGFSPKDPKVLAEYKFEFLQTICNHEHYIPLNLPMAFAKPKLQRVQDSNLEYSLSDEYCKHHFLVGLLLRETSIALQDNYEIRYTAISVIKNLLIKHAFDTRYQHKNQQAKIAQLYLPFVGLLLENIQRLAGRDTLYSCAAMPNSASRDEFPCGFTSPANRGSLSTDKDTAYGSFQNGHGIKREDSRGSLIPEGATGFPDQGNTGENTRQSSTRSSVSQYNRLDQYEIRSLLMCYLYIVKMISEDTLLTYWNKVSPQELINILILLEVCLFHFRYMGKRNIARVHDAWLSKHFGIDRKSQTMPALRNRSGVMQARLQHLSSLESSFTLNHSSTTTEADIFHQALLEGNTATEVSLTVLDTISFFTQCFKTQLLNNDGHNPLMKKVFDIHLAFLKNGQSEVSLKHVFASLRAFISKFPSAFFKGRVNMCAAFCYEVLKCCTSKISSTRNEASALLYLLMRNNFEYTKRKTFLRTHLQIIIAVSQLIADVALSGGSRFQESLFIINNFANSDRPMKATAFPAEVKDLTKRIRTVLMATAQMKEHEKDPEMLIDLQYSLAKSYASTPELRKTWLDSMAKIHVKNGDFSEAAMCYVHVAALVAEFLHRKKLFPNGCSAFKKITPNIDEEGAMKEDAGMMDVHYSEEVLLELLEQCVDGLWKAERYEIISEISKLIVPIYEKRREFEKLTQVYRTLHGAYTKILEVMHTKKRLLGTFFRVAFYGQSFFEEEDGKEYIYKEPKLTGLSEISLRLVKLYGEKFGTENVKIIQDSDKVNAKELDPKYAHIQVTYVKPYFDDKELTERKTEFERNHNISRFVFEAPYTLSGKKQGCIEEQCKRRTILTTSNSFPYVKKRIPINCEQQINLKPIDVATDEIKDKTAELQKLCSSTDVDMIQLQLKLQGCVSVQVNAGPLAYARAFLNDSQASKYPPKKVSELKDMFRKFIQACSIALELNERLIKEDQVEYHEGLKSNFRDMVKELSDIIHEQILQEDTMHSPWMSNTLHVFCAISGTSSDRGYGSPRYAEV
# Chain of UniProt Q01518 (Q01518 whole entry): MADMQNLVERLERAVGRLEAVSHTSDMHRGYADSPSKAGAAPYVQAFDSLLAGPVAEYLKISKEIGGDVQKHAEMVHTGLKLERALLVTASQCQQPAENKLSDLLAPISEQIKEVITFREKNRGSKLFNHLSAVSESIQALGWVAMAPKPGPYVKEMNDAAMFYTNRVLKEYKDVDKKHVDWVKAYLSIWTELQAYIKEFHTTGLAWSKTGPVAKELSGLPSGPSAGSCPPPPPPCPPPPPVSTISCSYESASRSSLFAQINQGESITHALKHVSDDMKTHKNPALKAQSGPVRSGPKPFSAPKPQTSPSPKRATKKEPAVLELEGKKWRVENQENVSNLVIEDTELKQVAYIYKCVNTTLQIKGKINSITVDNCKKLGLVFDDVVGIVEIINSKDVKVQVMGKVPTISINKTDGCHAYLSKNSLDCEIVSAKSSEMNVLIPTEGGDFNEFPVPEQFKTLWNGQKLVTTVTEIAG
# Chain of UniProt Q13526 (Q13526 whole entry, looked up): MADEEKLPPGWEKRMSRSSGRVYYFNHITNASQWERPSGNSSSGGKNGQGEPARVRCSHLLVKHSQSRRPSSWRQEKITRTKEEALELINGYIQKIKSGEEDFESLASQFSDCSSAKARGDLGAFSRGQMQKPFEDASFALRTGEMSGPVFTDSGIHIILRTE
row,Target,log2 ratio of iodoacetamide-alkyne labeling
1,UniProt P62753_C12,0.196 (inactive)
2,UniProt P62273_C39,0.0855 (inactive)
3,PPA1 C270 (UniProt Q15181),0.153 (inactive)
4,LGALS3BP C489 (UniProt Q08380),1.72 (active)
5,PMPCA C466 (UniProt Q10713),0.00592 (inactive)
6,PDS5A C581 (UniProt Q29RF7),0.744 (inactive)
7,RPS27A C144 (UniProt P62979),-0.175 (inactive)
8,PITRM1 C780 (UniProt Q5JRX3),0.31 (inactive)
9,UniProt P62854_C77,0.434 (inactive)
10,UniProt P55769_C30,-0.0266 (inactive)
11,SPECC1 C740 (UniProt Q5M775),-0.0117 (inactive)
12,UniProt Q15042_C873,0.165 (inactive)
13,FOXK1 C439 (UniProt P85037),0.622 (inactive)
14,SART3 C472 (UniProt Q15020),0.326 (inactive)
15,NOTCH2 C1357 (UniProt Q04721),1.55 (active)
16,MARS C12 (UniProt P56192),0.428 (inactive)
17,CAP1 C93 (UniProt Q01518),0.152 (inactive)
18,UniProt Q3LXA3_C24,0.218 (inactive)

row,Target,log2 ratio of iodoacetamide-alkyne labeling
1,R3HDM1 C304 (UniProt Q15032),0.1 (inactive)
2,FHL1 C71 (UniProt Q13642),0.0627 (inactive)
3,SUZ12 C325 (UniProt Q15022),1.07 (active)
4,GABPB1 C331 (UniProt Q06547),0.198 (inactive)
5,UniProt P60891_C165,-0.19 (inactive)
6,RPS27A C149 (UniProt P62979),0.251 (inactive)
7,RRP12 C31 (UniProt Q5JTH9),1.26 (active)
8,DLGAP5 C129 (UniProt Q15398),1.38 (active)
9,CDK5 C157 (UniProt Q00535),0.141 (inactive)
10,DOCK11 C409 (UniProt Q5JSL3),-0.0544 (inactive)
11,BMS1 C725 (UniProt Q14692),1.27 (active)
12,LGALS3BP C496 (UniProt Q08380),1.72 (active)
13,PRDX4 C51 (UniProt Q13162),1.66 (active)
14,UniProt P78527_C4061,0.465 (inactive)
15,UniProt P61163_C222,0.293 (inactive)
16,BOP1 C373 (UniProt Q14137),0.0315 (inactive)
17,PIN1 C57 (UniProt Q13526),-0.187 (inactive)
